In paper PMC5540273 (PLoS ONE, 2017):
Where two headings read alike, the source gives them in different places.

Key:
Details in all cases: n = 1
EPHA4 = test system: EPHA4
EPHA5 = test system: EPHA5
EPHA6 = test system: EPHA6
EPHA7 = test system: EPHA7
EPHA8 = test system: EPHA8
EPHB1 = test system: EPHB1
EPHB2 = test system: EPHB2
EPHB3 = test system: EPHB3
EPHB4 = test system: EPHB4
EPHB6 = test system: EPHB6
[1] = concentration: 1 μM, replicates: in singlicate
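Note: KINOMEscan kinase panel screen.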

Structure (SMILES) | %Inh (EPHA4; [1]) [%] | %Inh (EPHA5; [1]) [%] | %Inh (EPHA6; [1]) [%] | %Inh (EPHA7; [1]) [%] | %Inh (EPHA8; [1]) [%] | %Inh (EPHB1; [1]) [%] | %Inh (EPHB2; [1]) [%] | %Inh (EPHB3; [1]) [%] | %Inh (EPHB4; [1]) [%] | %Inh (EPHB6; [1]) [%] | %Inh (EPHA4; 1 µM) [%] | %Inh (EPHA5; 1 µM) [%] | %Inh (EPHA6; 1 µM) [%] | %Inh (EPHA7; 1 µM) [%] | %Inh (EPHA8; 1 µM) [%] | %Inh (EPHB1; 1 µM) [%] | %Inh (EPHB2; 1 µM) [%] | %Inh (EPHB3; 1 µM) [%] | %Inh (EPHB4; 1 µM) [%] | %Inh (EPHB6; 1 µM) [%]
Cc1ccccc1-n1cnc2c(N)ncnc21 [SKF-97510] | 4 | 0 | 0 | 0 | 0 | 1 | 0 | 0 | 0 | 7 | – | – | – | – | – | – | – | – | – | –
Cl.O=C(Nc1cccc(-c2nn3ncccc3c2-c2ccnc(Nc3cccnc3)n2)c1)c1c(F)cccc1F [GSK312879] | 1 | 0 | 1 | 7 | 27 | 13 | 0 | 0 | 12 | 10 | – | – | – | – | – | – | – | – | – | –
CC(C)(C)c1ccc(C(=O)Nc2cn3cc(-c4cccnc4)ccc3n2)cc1 | 25 | 13 | 29 | 4 | 8 | 19 | 4 | 26 | 16 | 28 | – | – | – | – | – | – | – | – | – | –
Cn1ccc2ncnc(Oc3ccc(Nc4nc5ccccc5[nH]4)cc3)c21 | 12 | 0 | 4 | 0 | 0 | 0 | 0 | 0 | 1 | 0 | – | – | – | – | – | – | – | – | – | –
COc1cccc(-c2cc(-c3c[nH]nc3-c3ccccn3)ccn2)c1 [GW680338] | 2 | 0 | 0 | 0 | 8 | 7 | 16 | 2 | 15 | 0 | – | – | – | – | – | – | – | – | – | –
O=C(Nc1n[nH]c2cc(-c3cccc(F)c3F)ccc12)C1CC1 [SB-733894] | 1 | 0 | 0 | 0 | 0 | 0 | 20 | 10 | 62 | 31 | – | – | – | – | – | – | – | – | – | –
CN1C(=O)C(Nc2ccc(Cl)c(C(=O)O)c2)=C(c2ccc(Cl)cc2)C1=O [SB-404290] | 1 | 0 | 2 | 2 | 19 | 9 | 0 | 7 | 0 | 28 | – | – | – | – | – | – | – | – | – | –
Cc1ccc(NC(=O)Nc2cccc(C(F)(F)F)c2)cc1 [GSK955403] | – | – | – | – | – | – | – | – | – | – | 6 | 0 | 0 | 2 | 3 | 5 | 3 | 0 | 0 | 21
O=C(Nc1ccccc1)Nc1cccc(Oc2ccc3nccn3n2)c1 | 0 | 0 | 0 | 0 | 0 | 0 | 3 | 0 | 10 | 9 | – | – | – | – | – | – | – | – | – | –
O=c1cc(N2CCOCC2)nc2n(Cc3cccc(Cl)c3Cl)ccn12 [GSK2286295] | 0 | 0 | 0 | 3 | 12 | 13 | 0 | 11 | 14 | 24 | – | – | – | – | – | – | – | – | – | –
COC(=O)c1c(-c2ccccc2)c2cc(OC)ccc2c(=O)n1Cc1ccccc1 | 35 | 1 | 43 | 0 | 1 | 0 | 23 | 35 | 27 | 0 | – | – | – | – | – | – | – | – | – | –
Cl.c1ccc(-c2n[nH]cc2-c2ccnc(-c3ccc(CN4CCOCC4)cc3)c2)nc1 [GW776245] | 16 | 11 | 5 | 15 | 19 | 10 | 30 | 13 | 17 | 0 | – | – | – | – | – | – | – | – | – | –
Cc1c(Cn2ccn3c(=O)cc(N4CCOCC4)nc23)cccc1C(F)(F)F [GSK2289044] | 6 | 0 | 0 | 0 | 0 | 21 | 0 | 5 | 9 | 0 | – | – | – | – | – | – | – | – | – | –
Cc1cccc(-c2cc(Nc3ccncc3)c3ccccc3n2)n1 [GSK223675] | 0 | 0 | 0 | 0 | 0 | 4 | 0 | 0 | 0 | 25 | – | – | – | – | – | – | – | – | – | –
COc1cc2ncn(-c3cc(OCC4CCCO4)c(C(N)=O)s3)c2cc1OC (stereo not drawn) [GSK204607] | 7 | 0 | 1 | 0 | 3 | 24 | 0 | 0 | 27 | 23 | – | – | – | – | – | – | – | – | – | –
Cn1cncc1-c1ccc2ncnc(Nc3ccc(OCc4ccccc4)cc3)c2c1 [GW320571] | 13 | 2 | 19 | 1 | 12 | 6 | 0 | 23 | 8 | 3 | – | – | – | – | – | – | – | – | – | –
CCCc1ccc(S(=O)(=O)NC2CCN(c3ccnc(Nc4ccc(F)cc4)n3)C2)cc1 (stereo not drawn) [GSK1379715] | 13 | 0 | 6 | 2 | 23 | 0 | 6 | 15 | 15 | 2 | – | – | – | – | – | – | – | – | – | –
O=C(O)COc1ncnc2cc(-c3ccc4[nH]ncc4c3)sc12 | 0 | 42 | 4 | 0 | 0 | 0 | 0 | 0 | 7 | 47 | – | – | – | – | – | – | – | – | – | –
